Sampled rows, rich in hits. Any-hit rate of the full collection: about 5.1%.
MPTP inh: mitochondrial permeability transition pore inhibitors, primary screen, biochemical, isolated mouse mitochondria, absorbance; AID 602449, 2012; inhibition, % at 10 µM; 1.4% of 360,000 active; Ca2+ swelling absorbance, 30 min;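 active = inhibition of 50% or more, scaled per plate between neutral and stimulator controls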;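 also: 0% = DMSO wells given calcium and 100% = 1 mM EGTA wells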
CRFBP-R2 agonist: agonists of CRF-BP/CRF-R2 complex, primary screen, cell-based, HEK293, calcium dye fluorescence, uHTS; 0.46% of 350,000 active; CRF-binding protein / CRF receptor 2 complex (human); activation, % at 13.2 µM; calcium dye fluorescence (FLIPR); percent of saturating CRF peptide response;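 active = activation of at least 50%, plus an integration ratio under a set limit after plate pattern correction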;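 also: plate controls were neutral control wells without compound for no effect and CRF at EC100 for full effect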
NR3A LBD binder: binders of NR3A ligand-binding domain, primary screen, biophysical, differential scanning fluorimetry, uHTS. NR3A LBD differential scanning fluorimetry, Tm shift; 0% = protein alone, 100% = glycine-bound protein. 2.5% of 340,000 active. Tm shift relative to glycine control, % at 25 µM. Glutamate receptor ionotropic, NMDA 3A (GRIN3A) ligand-binding domain;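 active = melting temperature shift of at least 10% of the positive control shift, at one fixed dose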
TMEM16A act: TMEM16A chloride channel activators or potentiators, primary screen, cell-based, HTS; 0.3% of 340,000 active; Anoctamin-1 (Mus musculus), Q8BHY3; HEK293 TMEM16A/YFP-H148Q/I152L, iodide quench fluorescence; active compounds read low; B-score at 10 µM; AID 623877, 2012;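 active = fluorescence-ratio B-score plate-corrected deviation score at least 3 library SD below zero, with starting fluorescence score within 5 deviations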;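 also: channel opened by trigger with iodide after compound preincubation; score built on the fluorescence ratio of max minus min over baseline; more negative score means more quench and so TMEM16A activation or potentiation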
TMEM16A inh: TMEM16A chloride channel inhibitors, primary screen, cell-based, HTS | Anoctamin-1 (Mus musculus), Q8BHY3 | HEK293 TMEM16A/YFP iodide influx fluorescence, ionomycin | normalized B-score (activity score, 25-100; higher = stronger inhibition) at 10 µM | 1.2% of 310,000 active;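 active = ratio plate-corrected score three or more library SD toward inhibition, starting fluorescence score within five deviations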;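 also: score derived from kinetic fluorescence span divided by baseline fluorescence per well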
CRFR2-BP antag: antagonists of CRF-BP/CRF-R2 complex, primary screen, cell-based, HEK293, calcium dye fluorescence, uHTS; 0.59% of 350,000 active; AID 588475, 2011; CRF-induced calcium fluorescence; inhibition, % at 11.8 µM;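 active = inhibition of the ligand-induced calcium signal above about 50% at the single tested concentration, limit read from the data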
TMEM16A reconf: TMEM16A chloride channel inhibitors, confirmation, cell-based, re-confirmation; 39% of 2,300 active; shares compounds with TMEM16A inh; inhibition, % at 10 µM; HEK293 TMEM16A/YFP-H148Q, iodide quench fluorescence; ionomycin added to raise cell calcium;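 active = mean duplicate percent inhibition, scaled so buffer wells are 0 and the reference blocker 100, over three buffer SD above buffer mean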
HEK293 Ca mobil: calcium mobilization in TMEM16A/YFP HEK293 cells, confirmation, counter-screen for TMEM16A inhibitor project. Fluo4 calcium mobilization. calcium response (% of ionomycin), % at 10 µM. 2% of 2,300 active. shares compounds with TMEM16A inh;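 active = duplicate-averaged calcium signal over 20% of the ionomycin maximum, relative to buffer baseline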;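 also: each well's signal is peak minus trough fluorescence divided by its pre-addition baseline; 0% = buffer wells and 100% = ionomycin wells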
Parental YFP cnt: iodide YFP quench changes in parental YFP-HEK293, counter-screen for TMEM16A inhibitor project, cell-based | shares compounds with TMEM16A inh | 2,300 tested, under 10 active | AID 652233, 2013 | YFP ratio F(max-min)/F0 at 10 µM | ionomycin;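 active = yellow fluorescent protein signal ratio exceeding the buffer control mean by over 5 SD of those controls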;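 also: ratio is mean of duplicate wells from kinetic YFP trace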
ClC-1 rat inh: ClC-1 chloride channel inhibition, selectivity assay for TMEM16A inhibitor project, cell-based, voltage-dependent ClC-1; shares compounds with TMEM16A inh; ratio percent, % at 10 µM; 2,300 tested, under 10 active; AID 652236, 2013; CHO ClC-1-YFP, iodide influx fluorescence quench; iodide control reads 0, buffer control 100;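 active = duplicate-mean ratio percent above the mean of iodide-only control wells, which defines zero, plus 5 of their SD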;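 also: higher percent means stronger block of ClC-1 iodide influx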
Rh123 counter: fluorescence retest of MPTP screen hits in isolated mitochondria, single concentration. membrane potential, Rhodamine 123 fluorescence. AID 624504, 2012. 78% of 5,000 active. shares compounds with MPTP inh. inhibition, % at 10 µM; in the data active = inhibition above about 22%;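 also: 0% = DMSO vehicle and 100% = positive control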
The depositor's hits bear a star; i = inactive; nt = no result shown; ! = not active in a repeat.

SMILES	MPTP inh	CRFBP-R2 agonist	NR3A LBD binder	TMEM16A act	TMEM16A inh	CRFR2-BP antag	TMEM16A reconf	HEK293 Ca mobil	Parental YFP cnt	ClC-1 rat inh	Rh123 counter
O=C(Nc1ccccn1)c1cccnc1	-0.3	1.5	2.4	i	i	-3.8	nt	nt	nt	nt	nt
CCCc1nc2ccc(C)cn2c1Cc1ccsc1	-0.1	nt	nt	nt	nt	nt	nt	nt	nt	nt	nt
CCN(CC)S(=O)(=O)c1cccc(NC(=O)COC(=O)/C=C/c2cccs2)c1	0.1	-0.7	-2.7	i	i	4.1	nt	nt	nt	nt	nt
COc1ccc(CCN(C)C(=O)Cc2ccc(-c3ccccc3)cc2)cc1OC	64.4*	-0.1	-2.7	i	25*	-2.6	i	i	-1.21	-18.0	72.4*
CCOC(=O)NC1(Nc2cccc(Cl)c2)Oc2ccccc2O1	0.7	-1.6	2.6	i	i	-4.2	nt	nt	nt	nt	nt
Nc1cc(=O)nc(SCC(=O)N2CCN(c3ccccc3)CC2)n1-c1ccc(F)cc1	-0.1	3.2	2.4	i	i	-3.3	nt	nt	nt	nt	nt
Cc1sc2ncnc(NCC(O)c3ccc([N+](=O)[O-])cc3)c2c1C (stereo unspecified)	92.2*	0.0	-4.0	i	100*	-14.0	28.0%*	i	-0.803	-20.0	91.1*
N#Cc1c(Cl)nc(N/N=C/c2ccccc2)c(Cl)c1Cl	0.2	-3.3	-1.5	i	i	9.6	nt	nt	nt	nt	nt
Cc1cc(OCC(=O)Nc2ccncc2)c(C)cc1Br	97.8*	1.2	-3.1	i	25*	-17.8	34.0%*	i	-0.876	0.5	84.0*
CN1/C(=C\C(=O)Nc2ccc(Cl)cc2)C(C)(C)c2ccccc21	78.6*	0.2	1.7	i	25*	-16.3	i	i	-1.29	-10.0	70.0*
CC(C)c1ccc(C2c3[nH]c4ccccc4c3C[C@H]3C(=O)N(c4ccccc4C(=O)N4CCC[C@H]4C(=O)O)C(=O)N23)cc1 (stereo partly specified)	-0.3	-1.2	-1.8	i	i	6.2	nt	nt	nt	nt	nt
CN1CCN([C@@H]2CS(=O)(=O)N[C@H]2COCc2ccccc2)CC1	-0.9	nt	nt	nt	nt	nt	nt	nt	nt	nt	nt
O=C(NCC(c1ccco1)N1CCCC1)c1ccc(Cl)cc1 (stereo unspecified)	-2.1	0.1	1.3	i	i	-8.2	nt	nt	nt	nt	nt
O=S(=O)(Nc1nc2ccccc2nc1Nc1ccc(N2CCOCC2)cc1)c1cc(Cl)ccc1Cl	86.1*	51.0*	19.9*	i	100*	49.6	41.5%*	26.5%*	-1.01	-9.5	77.1*
O=S(=O)(Nc1ccc(Cc2ccncc2)cc1)c1cccs1	2.2	0.9	0.3	i	i	-1.8	nt	nt	nt	nt	nt
C=CCn1c(NC(=O)c2ccccc2Cl)c(C#N)c2nc3ccccc3nc21	74.3*	4.6	3.1	i	100*	-17.6	54.5%*	i	-0.881	-25.5	79.2*
Cn1nccc1C(=O)NC1CCCc2c1cnn2-c1ccc(C(C)(C)C)cc1 (stereo unspecified)	97.8*	-1.5	15.8*	i	25*	-11.6	27.5%*	i	-0.945	-14.0	103.5*
CC(C)(C)C(=O)NC(NC(=S)Nc1sc2c(c1C#N)CCCC2)C(Cl)(Cl)Cl (stereo unspecified)	94.3*	19.0	16.2*	i	100*	40.8	34.0%*	i	-1.24	-9.5	53.2*
Cc1cc(C)c(OCC(=O)OCC(=O)NCCC2=CCCCC2)c(C)c1	-0.3	1.4	-0.7	i	i	3.9	nt	nt	nt	nt	nt
O=C(Nc1cc(Sc2nc3ccccc3s2)cc([N+](=O)[O-])c1)c1ccccc1F	20.8	0.5	0.6	i	i	-13.2	nt	nt	nt	nt	nt
CC1Sc2ccc(S(=O)(=O)CCC(=O)Nc3ccc(C(C)C)cc3)cc2NC1=O (stereo unspecified)	-0.6	-2.4	-4.2	i	i	-58.6	nt	nt	nt	nt	nt
Clc1nc(Nc2ccc(N3CCOCC3)cc2)c2ccccc2n1	-1.5	16.6	0.8	i	i	-19.6	nt	nt	nt	nt	nt
CN(C)CCN(C(=O)/C=C/c1cccs1)c1nc2c(F)cc(F)cc2s1	102.0*	-0.5	2.2	i	i	-30.5	nt	nt	nt	nt	-9.5
CC(C)(C)c1ccc(OCc2ccc(C(=O)NCc3cccnc3)o2)cc1	85.2*	-2.0	-1.1	i	100*	-16.6	i	i	-1.07	-15.5	68.1*
Cc1ccc(NC(=O)c2ccccc2NS(=O)(=O)c2ccc(F)cc2)cc1S(=O)(=O)N1CCCCC1	95.4*	46.4	28.0*	i	25*	98.2*	45.0%*	i	-0.902	-15.5	83.7*
SMILES	MPTP inh	CRFBP-R2 agonist	NR3A LBD binder	TMEM16A act	TMEM16A inh	CRFR2-BP antag	TMEM16A reconf	HEK293 Ca mobil	Parental YFP cnt	ClC-1 rat inh	Rh123 counter
Cc1nc2cc(-c3ccsc3-n3c(C)ccc3C)[nH]n2c(=O)c1Cl	66.6*	3.6	-0.1	i	100*	31.1	20.5%*	i	-0.905	-14.0	51.2*
Cc1ccc(C)c(OCC(=O)Nc2nc3ccc([N+](=O)[O-])cc3s2)c1C	76.0*	-0.2	-1.9	i	100*	-14.2	i	i	-1.05	-23.5	56.4*
O=C(Nc1cc(S(=O)(=O)N2CCCCC2)ccc1O)c1ccccc1NS(=O)(=O)c1ccc(F)c(F)c1	91.4*	111.2*	27.5*	i	25*	81.4*	50.0%*	i	-0.797	-10.0	65.1*
O=C(Nn1c(C2CCCCC2)nc2ccccc2c1=O)c1ccc(Cl)c([N+](=O)[O-])c1	71.9*	27.1	3.5	i	25*	3.4	22.0%*	i	-1.13	-9.0	82.9*
CCc1nc2ccc(C(=O)Nc3cccc(OC)c3)cn2c1N(C)CCCc1ccccc1	1.1	nt	nt	nt	nt	nt	nt	nt	nt	nt	nt
COc1ccc(N=Cc2c(O)n(-c3ccc(OC)cc3)c(=O)c3ccccc23)cc1	-0.1	4.3	3.3	i	i	-14.4	nt	nt	nt	nt	nt
O=c1[nH]c(=O)n(-c2ccc(F)cc2)c2c1C(C(F)(F)F)(C(F)(F)F)N=C(c1ccc(F)cc1)N2	99.7*	29.6	5.1	i	25*	66.5*	26.0%*	i	-0.947	-23.5	84.8*
